The values below come from PubChem BioAssay (NCI).

SMILES strings stand for the structures. The panel holds about 79,000 compounds, 15% with a hit somewhere; the sample as a whole holds those more often. Unmarked numbers belong to inactive results. Calls of active or inactive are those of the source. Rule as the data show it: active = growth inhibition above about 70%; inactive = the rest.

A short description of assay [1]: NCI Yeast Anticancer Drug Screen. Data for the rad50 strain (AID 155).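 Also: 0% = growth of vehicle-only cultures of the same strain.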 To be noted: S. cerevisiae rad50 strain growth inhibition, hits give high values. A digest of the protocol:
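Relative growth inhibition (compound vs vehicle) was measured in yeast with a defined repair-gene alteration.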

The nature of assay [2]: NCI Yeast Anticancer Drug Screen. Data for the mec2-1 strain (AID 157). As to conditions: S. cerevisiae mec2-1 strain, hits give high values. A digest of the protocol:
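Yeast mec2-1 mutant treated with compound. Readout: growth inhibition vs vehicle controls.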

Assay [3] is described as follows: NCI Yeast Anticancer Drug Screen. Data for the sgs1 mgt1 strain (AID 161).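 Also: 0% = growth of cultures given vehicle only.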 As to conditions: S. cerevisiae sgs1 mgt1 strain, hits give high values. A digest of the protocol: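 Mutant yeast exposed to compound; growth scored against vehicle-only wells.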
Assay [4] is described as follows: NCI Yeast Anticancer Drug Screen. Data for the cln2 rad14 strain (AID 165).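 Also: 0% = growth equal to vehicle treated cultures.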 To be noted: S. cerevisiae cln2 rad14 strain, hits give high values. In short, it runs like this:
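cln2 rad14 yeast strain; compound exposure; growth inhibition read vs vehicle controls.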

Assay [5] is described as follows: NCI Yeast Anticancer Drug Screen. Data for the bub3 strain (AID 167). As to conditions: S. cerevisiae bub3 mutant strain, hits give high values. In short, it runs like this:
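Screening used yeast with an engineered genetic alteration affecting cell cycle control. Compound-exposed cultures were compared with vehicle cultures, and reduced growth was taken as inhibition.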

Assay [6] is described as follows: NCI Yeast Anticancer Drug Screen. Data for the mlh1 rad18 strain (AID 175). As to conditions: S. cerevisiae mlh1 rad18 strain growth inhibition, hits give high values. A digest of the protocol:
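Yeast w/ defined DNA-repair lesions; compound exposure; growth vs vehicle controls → % inhibition.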

[7] abbreviates: at 5.0 µM (retest, dose inferred, filed as 0.5).
Setting [8] is: at 50.0 µM (retest, dose inferred, filed as 5.0).

On to `CCCCCCCCCCCC[S+](C)CC(=O)[O-]` (configuration not stated), for which the growth inhibition is 20% in assay [1] (setting [7]); 74% (active) in assay [1] (setting [8]); 23.2% in assay [1] (at 50.0 µM); 5% in assay [2] (setting [7]); 70% (active) in assay [2] (setting [8]); 48.8% in assay [2] (at 50.0 µM). The growth inhibition in assay [3] (setting [7]) is -2%; in assay [3] (setting [8]), 78% (active); in assay [3] (at 50.0 µM) it was 39.5%; in assay [4] (setting [7]) it was 11%; in assay [4] (setting [8]) it was 64%; in assay [4] (at 50.0 µM) it was 72% (active). Besides, the growth inhibition is 19% in assay [5] (setting [7]); 89% (active) in assay [5] (setting [8]); 27.9% in assay [5] (at 50.0 µM); 10% in assay [6] (setting [7]); 41% in assay [6] (setting [8]); 72.8% (active) in assay [6] (at 50.0 µM).
Turning to `COC(=O)c1ccc(=O)c2nc3/c(=C/O)c(O)cc(=O)c3[nH]c12`, the growth inhibition in assay [1] (setting [7]) was 98% (active); in assay [1] (setting [8]), 92% (active); in assay [1] (at 50.0 µM), 90% (active); in assay [2] (setting [7]) it was 99% (active); in assay [2] (setting [8]) it was 94% (active); in assay [2] (at 50.0 µM), 92.1% (active). Moreover, the growth inhibition in assay [3] (setting [7]) is 99% (active); in assay [3] (setting [8]), 97% (active); in assay [3] (at 50.0 µM), 91.2% (active); in assay [4] (setting [7]) it was 96% (active); in assay [4] (setting [8]), 96% (active); in assay [4] (at 50.0 µM), 89.3% (active). For the same compound, the growth inhibition in assay [5] (setting [7]) is 99% (active); in assay [5] (setting [8]), 96% (active); in assay [5] (at 50.0 µM), 89.5% (active); in assay [6] (setting [7]), 99% (active); in assay [6] (setting [8]), 95% (active); in assay [6] (at 50.0 µM), 39.5%.
Regarding `CC1=CC(=O)C=CC1(C)C(Cl)(Cl)Cl` (configuration not stated), the growth inhibition in assay [1] (setting [7]) is -16%; in assay [1] (setting [8]), -24%; in assay [1] (at 50.0 µM), -3.05%; in assay [2] (setting [7]), -15%; in assay [2] (setting [8]) it was -12%; in assay [2] (at 50.0 µM), -1.55%. Also, the growth inhibition in assay [3] (setting [7]) was 0%; in assay [3] (setting [8]), -6%; in assay [3] (at 50.0 µM), -11.6%; in assay [4] (setting [7]), -44%; in assay [4] (setting [8]), -10%; in assay [4] (at 50.0 µM) it was 44.3%. The growth inhibition in assay [5] (setting [7]) was -6%; in assay [5] (setting [8]), 2%; in assay [5] (at 50.0 µM), -0.65%; in assay [6] (setting [7]), -10%; in assay [6] (setting [8]), -22%; in assay [6] (at 50.0 µM) it was 1%.
Take `O=S(=O)(O)c1cnccn1`: the growth inhibition is 0% in assay [1] (setting [7]); -4% in assay [1] (setting [8]); 91.3% (active) in assay [1] (at 50.0 µM); -2% in assay [2] (setting [7]); -3% in assay [2] (setting [8]); 98.3% (active) in assay [2] (at 50.0 µM). Also, the growth inhibition was -4% in assay [3] (setting [7]); -3% in assay [3] (setting [8]); 87.8% (active) in assay [3] (at 50.0 µM); 0% in assay [4] (setting [7]); 3% in assay [4] (setting [8]); 80.8% (active) in assay [4] (at 50.0 µM). Besides, the growth inhibition in assay [5] (setting [7]) is 2%; in assay [5] (setting [8]), 6%; in assay [5] (at 50.0 µM), 96.9% (active); in assay [6] (setting [7]), 1%; in assay [6] (setting [8]), -2%; in assay [6] (at 50.0 µM), 80.9% (active).
`Cc1cc(C(=O)c2ccc(Cl)cc2)ccc1O`: the growth inhibition in assay [1] (setting [7]) was 0%; in assay [1] (setting [8]), 4%; in assay [1] (at 50.0 µM), 72.4% (active); in assay [2] (setting [7]), -4%; in assay [2] (setting [8]), -2%; in assay [2] (at 50.0 µM), 57.5%. The growth inhibition in assay [3] (setting [7]) is 0%; in assay [3] (setting [8]), 4%; in assay [3] (at 50.0 µM), 85.9% (active); in assay [4] (setting [7]), -6%; in assay [4] (setting [8]) it was -9%; in assay [4] (at 50.0 µM), 46%. In addition, the growth inhibition in assay [5] (setting [7]) is -3%; in assay [5] (setting [8]) it was 0%; in assay [5] (at 50.0 µM), 24.8%; in assay [6] (setting [7]), -1%; in assay [6] (setting [8]), -2%; in assay [6] (at 50.0 µM), 70.5% (active).
For the compound `NC(=S)N/N=C/c1ncccc1O`, the growth inhibition in assay [1] (setting [7]) is -157%; in assay [1] (setting [8]) it was -91%; in assay [1] (at 50.0 µM), 24.4%; in assay [2] (setting [7]) it was -50%; in assay [2] (setting [8]) it was 19%; in assay [2] (at 50.0 µM), 80.2% (active). Further, the growth inhibition was -63% in assay [3] (setting [7]); -30% in assay [3] (setting [8]); 7.55% in assay [3] (at 50.0 µM); -68% in assay [4] (setting [7]); -73% in assay [4] (setting [8]); -23.4% in assay [4] (at 50.0 µM). The growth inhibition in assay [5] (setting [7]) is -74%; in assay [5] (setting [8]) it was -78%; in assay [5] (at 50.0 µM), -7.5%; in assay [6] (setting [7]) it was -123%; in assay [6] (setting [8]), -101%; in assay [6] (at 50.0 µM), 21.4%.
Take `OC(CSc1ccccc1)CN1CCN(c2ccc(Cl)cc2)CC1` (configuration not stated): the growth inhibition in assay [1] (setting [7]) is 8%; in assay [1] (setting [8]), 73% (active); in assay [1] (at 50.0 µM), 84.2% (active); in assay [2] (setting [7]), 5%; in assay [2] (setting [8]) it was 43%; in assay [2] (at 50.0 µM), 25.5%. Moreover, the growth inhibition in assay [3] (setting [7]) was 6%; in assay [3] (setting [8]), 90% (active); in assay [3] (at 50.0 µM) it was 79% (active); in assay [4] (setting [7]), 9%; in assay [4] (setting [8]), 62%; in assay [4] (at 50.0 µM), 15.6%. The growth inhibition is 7% in assay [5] (setting [7]); 76% (active) in assay [5] (setting [8]); 80.8% (active) in assay [5] (at 50.0 µM); 4% in assay [6] (setting [7]); 73% (active) in assay [6] (setting [8]); 59.5% in assay [6] (at 50.0 µM).
On to `O=[n+]1c2ccccc2n([O-])c2cc(Cl)ccc21`, for which the growth inhibition was 95% (active) in assay [1] (setting [7]); 99% (active) in assay [1] (setting [8]); 98.7% (active) in assay [1] (at 50.0 µM); 86% (active) in assay [2] (setting [7]); 100% (active) in assay [2] (setting [8]); 99.4% (active) in assay [2] (at 50.0 µM). Besides, the growth inhibition in assay [3] (setting [7]) is 77% (active); in assay [3] (setting [8]) it was 99% (active); in assay [3] (at 50.0 µM) it was 99.1% (active); in assay [4] (setting [7]), 48%; in assay [4] (setting [8]), 99% (active); in assay [4] (at 50.0 µM) it was 96.7% (active). In addition, the growth inhibition is 95% (active) in assay [5] (setting [7]); 100% (active) in assay [5] (setting [8]); 98.5% (active) in assay [5] (at 50.0 µM); 94% (active) in assay [6] (setting [7]); 99% (active) in assay [6] (setting [8]); 99.1% (active) in assay [6] (at 50.0 µM).
Regarding `COc1ccc(C(OCC2OC(n3ccc(NC(=O)c4ccccc4)nc3=O)C(O)C2O)(c2ccccc2)c2ccccc2)cc1` (configuration not stated), the growth inhibition was 56% in assay [1] (setting [7]); 91% (active) in assay [1] (setting [8]); 68.7% in assay [1] (at 50.0 µM); 23% in assay [2] (setting [7]); 91% (active) in assay [2] (setting [8]); 98.2% (active) in assay [2] (at 50.0 µM). Also, the growth inhibition in assay [3] (setting [7]) is 36%; in assay [3] (setting [8]) it was 83% (active); in assay [3] (at 50.0 µM) it was 56.4%; in assay [4] (setting [7]) it was 76% (active); in assay [4] (setting [8]), 96% (active); in assay [4] (at 50.0 µM), 84.8% (active). Besides, the growth inhibition in assay [5] (setting [7]) was 52%; in assay [5] (setting [8]) it was 90% (active); in assay [5] (at 50.0 µM), 98.5% (active); in assay [6] (setting [7]) it was 62%; in assay [6] (setting [8]) it was 90% (active); in assay [6] (at 50.0 µM) it was 84.2% (active).
